Sampled rows, rich in hits. Any-hit rate of the full collection: about 0.9%.
PPARg SRC-2 ag – promotes SRC-2 coactivator recruitment by human PPARgamma; AID 1032; 200,000 tested, 0.34% active; activation, % at 8 µM; P37231; PPARgamma LBD-SRC-2 recruitment, biochemical; in the data active means activation above about 22%;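 further: 0% = vehicle and 100% = reference agonist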
Target sequence (P37231 whole entry, looked up, the tested form may be a part): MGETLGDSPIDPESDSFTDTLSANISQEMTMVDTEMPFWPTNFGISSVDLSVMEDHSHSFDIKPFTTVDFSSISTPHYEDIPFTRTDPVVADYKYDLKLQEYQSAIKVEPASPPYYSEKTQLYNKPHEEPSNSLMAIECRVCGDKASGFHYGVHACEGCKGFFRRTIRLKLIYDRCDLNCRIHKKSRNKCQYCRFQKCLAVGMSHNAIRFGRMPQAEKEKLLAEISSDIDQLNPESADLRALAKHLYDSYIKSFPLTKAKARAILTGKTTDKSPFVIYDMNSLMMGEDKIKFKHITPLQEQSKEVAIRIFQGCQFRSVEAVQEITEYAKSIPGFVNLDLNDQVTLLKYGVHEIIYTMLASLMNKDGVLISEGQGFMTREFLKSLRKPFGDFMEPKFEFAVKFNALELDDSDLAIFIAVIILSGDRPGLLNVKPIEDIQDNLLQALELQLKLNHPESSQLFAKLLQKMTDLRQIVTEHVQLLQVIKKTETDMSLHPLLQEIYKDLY
SRC1 TRFRET art – flags TR-FRET format artefacts in PPARgamma SRC-1 recruitment agonist screen | TR-FRET ratio at 8 µM | TR-FRET detection artefact counter-screen, emission ratio; active compounds read high | AID 1051 | 99,000 tested, 0.34% active; in the data active means TR-FRET ratio above about 2300
PPARg SRC-1 ag – promotes SRC-1 coactivator recruitment by human PPARgamma; P37231; PPARgamma-SRC-1 coactivator recruitment biochemical assay; activation, % at 8 µM; 200,000 tested, 0.41% active; AID 631; in the data active means activation above about 19%;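 further: 0% = DMSO and 100% = reference agonist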
PPARg SRC3 recr – agonists of human PPARgamma SRC-3 coactivator recruitment; biochemical PPARgamma/SRC-3 coactivator recruitment assay; activation, % at 8 µM; 200,000 tested, 0.26% active; in the data active means activation above about 23%;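 further: 0% = DMSO and 100% = reference agonist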
SRC2 TRFRET art – counter-screen for PPARgamma SRC-2 recruitment agonists: TR-FRET artefact; TR-FRET ratio at 8 µM; active compounds read high; 200,000 tested, 0.4% active
SRC3 TRFRET art – counter-screen for PPARgamma SRC-3 recruitment agonists: TR-FRET artefact; TR-FRET ratio at 8 µM; 99,000 tested, 0.39% active; PPARgamma/SRC-3 format; active compounds read high
An asterisk follows results filed as active; / = no result given. Unless noted, no stated cut-off is given here; in the data, active means TR-FRET ratio above about 2000; inactive means the rest.

SMILES	PPARg SRC-2 ag	SRC1 TRFRET art	PPARg SRC-1 ag	PPARg SRC3 recr	SRC2 TRFRET art	SRC3 TRFRET art
Cc1ccc(-c2nnc(NCc3nc4ccccc4[nH]3)c3ccccc23)cc1S(=O)(=O)N1CCCCC1	5	2094	5	0	1948	2547*
COC(=O)c1c(NC(=O)COC(=O)c2ccc(C)s2)sc2c1CCCCC2	7	1447	-1	0	1436	1742
COc1ccccc1Cn1c(=O)c2ccccc2n2c(SCc3csc(C)n3)nnc12	2	1673	-2	-1	1535	1479
CC1CC(C)(C)NC(=S)N1CCCC(=O)Nc1ccccc1F (configuration not stated)	0	1735	3	-3	1448	1389
CC(C)(O)C#Cc1ccc(CN2CCN(C3CCCCC3)C(CCO)C2)cc1 (configuration not stated)	1	2568*	24*	-2	1582	1573
Cc1nn(Cc2c(F)cccc2Cl)c(C)c1[N+](=O)[O-]	0	1688	21*	0	1578	1841
N#Cc1c(N)nc2c3c(sc(=N)c2c1N)NC(=O)CC3c1c(F)cccc1Cl (configuration not stated)	0	/	-2	7	1427	/
Cc1ccc(S(=O)(=O)NCCn2c(C)cc3ccccc32)cc1	9	/	9	13	2803*	/
CC(C)(C)c1nnc(NC(=O)CN2C(=O)C3C4C=CC(C4)C3C2=O)s1 (configuration not stated)	-11	/	0	36*	1429	/
N#Cc1c(-c2ccc(Br)cc2)cc(-c2cccnc2)nc1N	1	1900	6	11	1568	2107*
CC(C)c1ccc(OCC(=O)NC(=S)Nc2ccc3c4c(cccc24)CC3)cc1	7	/	22*	6	1873	/
CCN(CC)C(=O)NC1CC(=O)N(c2ccc(OC)cc2)C1 (configuration not stated)	1	1624	6	-1	1469	1606
CCOC(=O)c1c(NC(=S)Nc2ccc(Cl)cc2)sc(C)c1C	4	/	2	2	1461	/
COC(=O)c1ccc2c(c1)SC1=C(CCCC1=O)N2	13	/	12	17	2074*	/
OCC#CCSc1nnc(-c2ccc(Br)cc2)o1	11	/	13	6	1717	/
CCc1cc2ccc(OC)cc2nc1SCC(=O)NNC(=O)c1ccco1	21	2083	15	10	2005*	1814
NNc1nc2cccnc2n(CCNc2ncc(C(F)(F)F)cc2Cl)c1=O	1	1823	-6	2	1488	1447
COc1ccc2cnn(CCOc3cc(C)ccc3C(C)C)c(=O)c2c1OC	1	1742	-2	1	1383	1744
CC(C)C(C)(C#N)NC(=O)CSc1nnc(-c2ccncc2)n1Cc1ccccc1 (configuration not stated)	11	/	7	8	1578	/
Cc1nn(-c2ccccn2)c2c1-c1nc(N)ncc1CC2	0	/	1	10	1459	/
O=C(CSc1nc2ccccc2c(=O)n1-c1ccc(F)cc1)Nc1cc(S(=O)(=O)N2CCOCC2)ccc1Cl	4	2193	-1	4	2011*	2000
COc1cccc(-c2ccc(C#N)c(SCC(=O)NCCc3cccc(Cl)c3)n2)c1	21	/	11	17	1982*	/
COc1ccc(-c2ccc(SCC(=O)c3cccs3)nn2)cc1	14	2310	-6	4	1638	2137*
Cc1c(Cl)cccc1NC(=O)CCCn1nc([N+](=O)[O-])cc1C	14	2085	7	2	2111*	1427
Cc1ccc([N+](=O)[O-])cc1N	5	2200	2	-1	1648	1774
SMILES	PPARg SRC-2 ag	SRC1 TRFRET art	PPARg SRC-1 ag	PPARg SRC3 recr	SRC2 TRFRET art	SRC3 TRFRET art
N#Cc1cnn(-c2nc(SCc3ccccc3)nc3sc4c(c23)CCCC4)c1N	5	/	9	7	2441*	/
Cc1[nH]c2ccccc2c1SCC(=O)N1CCC(C)CC1	-2	1569	4	4	1696	1659
Cc1ccc(-c2csc3nc[nH]c(=S)c23)cc1C	-5	1687	-5	2	1562	1542
COc1ccc(/C=c2\s/c(=C(/C#N)C(=O)NCc3ccco3)n(-c3ccccc3)c2=O)cc1	-5	1726	-6	-1	1506	1411
CC1(C)CC(=O)C(C(=O)C2CCN(S(=O)(=O)c3ccccc3)CC2)C(=O)C1	14	1803	13	7	1561	1366
Cc1ccc(OCCn2cc(C(=S)N3CCCC3)c3ccccc32)cc1C	2	/	16	9	2180*	/
CCCCCCC1CCC(C(=O)Nn2c(C)nc3ccccc3c2=O)CC1 (configuration not stated)	22*	/	5	-4	1723	/
O=C(Nn1c(-c2ccccc2)nc2ccccc2c1=O)c1ccco1	5	/	8	3	1556	/
